Source: PubChem BioAssay (NCATS)
Values without a mark were called inactive. Records with an inconclusive call do not appear. Activity calls are given as the source filed them. Unless noted, calls come from the whole dose curve; as a rule, active = well fitted curve in the direction sought with a large enough effect; inconclusive = small, poorly fitted or top-dose-only effect, or another doubt; inactive = no such curve, though single readings can be large; an effect the other way counts as inactive or inconclusive.

Columns and labels:
[1] = target: Lysosomal acid glucosylceramidase (Homo sapiens) (UniProt P04062); assay: Glucocerebrosidase-p2 (AID 348; in the data active = potency below about 10 µM; note: potency is the fitted concentration of half-maximal effect); settings: purified GBA, blue fluorogenic substrate, 40 min
How it was run: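 Normal human glucocerebrosidase (0.2 nM) with blue fluorogenic substrate (80 uM final) in citrate/phosphate pH 5.9 with 10mM sodium taurocholate, 0.01% tween-20; 40 min RT, NaOH/glycine stop; fluorescence Ex 365/Em 440; AC50 from a titration from 0.6 nM upwards.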

[2] = AP1 Signaling Pathway (AID 357; active = well fitted curve in either direction with a large enough effect, not every such curve was filed as active; note: % is set by controls: 0 for no effect and ±100 for the full control effect); settings: ME-180 AP-1-bla reporter, EGF-induced, beta-lactamase ratio, 5 h; at 7.69 µM (top of the series) unless noted
How it was run: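 AP-1-bla ME-180 cells with beta-lactamase reporter under AP-1 response element, stimulated with EC50 EGF; compounds titrated, 5 hours at 37 degrees Celsius. CCF4 read at 460/530 nm ratio; positive and negative modulators judged by AC50.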

[3] = target: Cytochrome P450 1A2 (Homo sapiens) (UniProt P05177); assay: p450-cyp1a2 (AID 410; calls by dose curve; note: potency is the fitted concentration of half-maximal effect); settings: recombinant CYP1A2, luciferin-ME demethylation, luminescence; series mostly up to 57 µM
How it was run: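 O-Demethylation of luciferin 6' methyl ether by human CYP1A2 is monitored as luciferase luminescence. Substrate sits at Km (100uM); enzyme is 20nM. Values are scaled to 57 uM furafylline as maximal inhibition.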

[4] = target: Glucocorticoid receptor (Homo sapiens) (UniProt P04150); assay: GR-GFP Redistribution (AID 450;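 active = compounds whose dose series gives a full or clear partial fitted curve of increased nuclear translocation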; note: potency is the fitted concentration of half-maximal effect); settings: U2OS GR-GFP nuclear translocation, laser cytometry, 2 h
[5] = target: Glucocorticoid receptor (Homo sapiens) (UniProt P04150); assay: GR-EFC Redistribution (AID 451; calls by dose curve; note: potency is the fitted concentration of half-maximal effect); settings: CHO-K1 GR-EFC translocation, beta-gal luminescence, 2 h
How it was run: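 CHO-K1 cells stably expressing nuclear-localized β-gal enzyme acceptor and GR fused C-terminally to the enzyme donor fragment; ligand-driven nuclear translocation restores β-gal by complementation. Compounds titrated up to 46 uM final, 2 h at 37 °C; luminescence read.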

[6] = target: Mitogen-activated protein kinase 10 (Mus musculus) (UniProt Q61831); assay: JNK3 AlphaScreen Assay (AID 530; active = well fitted curve in either direction with a large enough effect, not every such curve was filed as active;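 note: kinase came from lysate of stimulated human HepG2 cells; signal reports phosphorylation of biotinylated GST-cJun 1-79 at Ser73 with 10 µM ATP; % is set by controls: 0 for no effect and ±100 for the full control effect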); settings: JNK3 lysate, c-Jun phosphorylation; series mostly up to 57.1 µM
How it was run: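 Phosphorylation of biotinylated GST-cJun(1-79) at Ser73 is measured by AlphaScreen proximity luminescence. Enzyme is JNK3 in HepG2 lysates activated with interleukin-1beta and tumor necrosis factor alpha; ATP is 10 uM final.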

[7] = target: Cytochrome P450 3A4 (Homo sapiens) (UniProt P08684); assay: qHTS Assay for Inhibitors and Substrates of Cytochrome P450 3A4 (AID 884); settings: recombinant CYP3A4, Luciferin-PPXE luminescence; series mostly up to 57.1 µM; note: potency is the fitted concentration of half-maximal effect; nearly all actives have a fitted effect of over 50% in size
How it was run: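 Luminescent readout of luciferin produced by CYP3A4 (20 nM) dealkylation of Luciferin-PPXE, 25 uM (its KM). NADPH-driven reaction ran 60 min at RT after 10 min compound preincubation; data scaled to 57 uM ketoconazole as 100% inhibition.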

[8] = target: Cytochrome P450 3A4 (Homo sapiens) (UniProt P08684); assay: qHTS Assay for Activators of Cytochrome P450 3A4 (AID 885); settings: recombinant CYP3A4, Luciferin-PPXE luminescence, 60 min; series mostly up to 57.1 µM; note: nearly all actives have a fitted effect of over 65% in size
How it was run: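 Activators are scored by enhanced luminescence from CYP3A4 conversion of luciferin-PPXE (25uM, equal to KM) to luciferin, after 60 min at RT with an NADPH-regenerating system.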

[9] = target: Cytochrome P450 2C19 (Homo sapiens) (UniProt P33261); assay: qHTS Assay for Inhibitors and Substrates of Cytochrome P450 2C19 (AID 899); settings: recombinant CYP2C19, luciferin-H EGE luminescence; series mostly up to 57.1 µM; note: potency is the fitted concentration of half-maximal effect; nearly all actives have a fitted effect of over 60% in size
How it was run: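 NADPH-dependent conversion of Luciferin-H EGE (10uM, at KM) by 5nM enzyme in 50mM KPO4, 60 min at 37C following 10 min compound preincubation. Stopped with luciferin detection buffer; luminescence read after 20 min.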

[10] = target: Dual specificity protein kinase CLK4 (Homo sapiens) (UniProt Q9HAZ1); assay: qHTS Assay for Inhibitors of CDC-like Kinase 4 (Kinase-Glo Assay) (AID 1770); settings: recombinant Clk4, Kinase-Glo ATP depletion luminescence; series mostly up to 66.7 µM; note: nearly all actives have a fitted effect of over 65% in size; note: potency is the fitted concentration of half-maximal effect
How it was run: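 25 nM Clk4 with 100 uM RS repeat peptide and 1 uM ATP (final) in Tris pH7.5, 10 mM MgCl2, 4.5 h at room temperature. Remaining ATP measured by Kinase-Glo luciferase luminescence.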

[11] = target: Dual specificity protein kinase CLK4 (Homo sapiens) (UniProt Q9HAZ1); assay: qHTS Assay for Inhibitors of CDC-like Kinase 4 (ADP-Glo Assay) (AID 1771); settings: recombinant CLK4, ADP-Glo luminescence; series mostly up to 80 µM; note: nearly all actives have a fitted effect of over 70% in size; note: potency is the fitted concentration of half-maximal effect
How it was run: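 Compounds are pin-transferred onto substrate mix (100 uM RS peptide, 1 uM ATP), then 25 nM Clk4 is added. After 1 hr at room temperature, ADP-Glo reagent runs 45 min, detection reagent 30 min, then luminescence is read.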

[12] = target: Dual specificity protein kinase CLK4 (Homo sapiens) (UniProt Q9HAZ1); assay: qHTS Assay for Inhibitors of CDC-like Kinase 4 (ADP-FP Assay) (AID 1795); settings: Transcreener ADP fluorescence polarization; series mostly up to 50 µM; note: nearly all actives have a fitted effect of over 60% in size; note: potency is the fitted concentration of half-maximal effect
How it was run: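 Recombinant Clk4 (6.25 nM) phosphorylated 100 uM RS repeat peptide with 1 uM ATP in 25 mM Tris pH 7.5, 10 mM MgCl2, 0.5 mM EGTA, 2.5 mM DTT, 0.01% Triton X-100 for 1 h. ADP was detected by Transcreener ADP2 competitive fluorescence polarization after 30 min at room temperature.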

[13] = Primary qHTS for small molecule stabilizers of the endoplasmic reticulum resident proteome: Secreted ER Calcium Modulated Protein (SERCaMP) assay (AID 1508630); settings: SH-SY5Y GLuc-SERCaMP (Gaussia luciferase released on ER calcium loss) secretion, thapsigargin, luminescence; series mostly up to 38.4 µM; note: % is set by controls: 0 for no effect and ±100 for the full control effect
How it was run: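 The SH-SY5Y reporter protocol was run at 3 concentrations up to 38.3 uM (primary) or 11 concentrations (follow-up): 16 h compound, 100 nM thapsigargin for 4 h, then extracellular luciferase luminescence.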

[14] = NFAT Signaling Pathway (AID 444; active = well fitted curve in either direction with a large enough effect, not every such curve was filed as active;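 note: carbachol stimulus at about its EC50 of 1 µM final; % is set by controls: 0 for no effect and ±100 for the full control effect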); settings: Jurkat NFAT-bla M1, carbachol, beta-lactamase ratio, 5 h; at 7.69 µM (top of the series) unless noted
How it was run: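 Jurkat cells carrying an NFAT-driven β-lactamase reporter and co-transfected muscarinic M1 receptor were treated with compound plus carbachol (1 uM final, an EC50 level) for 5 h at 37 °C. CCF4 loading followed for 1 h at RT; 460/530 nm ratio gave %activity.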

[15] = Stat Signaling Pathway (AID 446; active = well fitted curve in either direction with a large enough effect, not every such curve was filed as active); settings: ME-180 (cervical carcinoma) SIE beta-lactamase reporter, IL-6 stimulated, 5 h; at 7.69 µM (top of the series) unless noted
How it was run: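 Emission at 460 and 530 nm (excitation 405 nm) reports SIE-controlled beta-lactamase in ME-180 cells. Cells received compound with 40 pM IL-6 for 5 hrs at 37 C; data scaled between 300 pM IL-6 and 125 nM JAK-inhibitor controls.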

[16] = target: 3',5'-cyclic-AMP phosphodiesterase 4B (Homo sapiens) (UniProt Q07343); assay: qHTS Assay for Inhibitors of PDE-IV (AID 607; active = well fitted activation curve with a large enough effect in the main read-out, with a control signal flat, not every such curve was filed as active; note: % of control where 0% means no effect); settings: HEK293 ACTOne CNG channel cells, membrane potential fluorescence; series mostly up to 22.9 µM
How it was run: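 The readout is membrane depolarisation from a cAMP-sensing CNG channel, detected with a potential dye at ex 535/em 590. Cells were HEK293-derived (endogenous PDE-IV) at 1000 cells/well, titrated up to 22.9 uM final.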

[17] = target: Ubiquitin carboxyl-terminal hydrolase 1 (Homo sapiens) (UniProt O94782); assay: Inhibitors of USP1/UAF1: Pilot qHTS (AID 504865); settings: purified USP1/UAF1, Ub-rhodamine cleavage fluorescence; series mostly up to 54.9 µM;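 note: rhodamine fluorescence freed from ubiquitin-rhodamine substrate followed over time; top concentration of the series differs between compounds; % is set by controls: 0 for no effect and ±100 for the full control effect; nearly all actives have a fitted effect of over 35% in size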
How it was run: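 USP1/UAF1 complex at 1 nM preincubated 15 min at room temperature with compound, then Ub-Rho substrate added at 150 nM final. Fluorescence (480/540 nm) read kinetically in 50 mM HEPES pH 7.8, 0.5 mM EDTA, 1 mM TCEP, 0.1 mg/ml BSA, 0.01% Tween-20.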

[18] = target: Cytochrome P450 2D6 (Homo sapiens) (UniProt P10635); assay: qHTS Assay for Inhibitors and Substrates of Cytochrome P450 2D6 (AID 891); settings: recombinant CYP2D6, luciferin-ME EGE luminescence; series mostly up to 57.1 µM; note: potency is the fitted concentration of half-maximal effect; nearly all actives have a fitted effect of over 60% in size
How it was run: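 Luminescent read-out of luciferin formed by 5 nM human CYP2D6 demethylating 30 uM Luciferin-ME EGE (Km level) over 60 min at room temperature after NADPH regeneration addition. Data normalized to full inhibition by 1.43 uM quinidine.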

Sequence of Dual specificity protein kinase CLK4 (Homo sapiens) (Q9HAZ1 whole entry, looked up): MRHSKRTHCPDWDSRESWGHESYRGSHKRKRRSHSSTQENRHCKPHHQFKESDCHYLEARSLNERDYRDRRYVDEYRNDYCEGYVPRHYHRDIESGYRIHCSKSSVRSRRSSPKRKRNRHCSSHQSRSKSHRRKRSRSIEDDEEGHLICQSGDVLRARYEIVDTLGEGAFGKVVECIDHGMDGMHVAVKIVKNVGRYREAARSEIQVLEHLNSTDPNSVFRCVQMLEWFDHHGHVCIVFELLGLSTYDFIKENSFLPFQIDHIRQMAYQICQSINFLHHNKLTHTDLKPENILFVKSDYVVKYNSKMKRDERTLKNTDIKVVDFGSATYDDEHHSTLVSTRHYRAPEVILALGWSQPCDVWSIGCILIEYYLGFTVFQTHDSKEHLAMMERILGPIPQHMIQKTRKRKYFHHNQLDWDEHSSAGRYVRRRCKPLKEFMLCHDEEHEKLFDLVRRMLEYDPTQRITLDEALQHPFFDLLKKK
Sequence of Cytochrome P450 3A4 (Homo sapiens) (P08684 whole entry, looked up): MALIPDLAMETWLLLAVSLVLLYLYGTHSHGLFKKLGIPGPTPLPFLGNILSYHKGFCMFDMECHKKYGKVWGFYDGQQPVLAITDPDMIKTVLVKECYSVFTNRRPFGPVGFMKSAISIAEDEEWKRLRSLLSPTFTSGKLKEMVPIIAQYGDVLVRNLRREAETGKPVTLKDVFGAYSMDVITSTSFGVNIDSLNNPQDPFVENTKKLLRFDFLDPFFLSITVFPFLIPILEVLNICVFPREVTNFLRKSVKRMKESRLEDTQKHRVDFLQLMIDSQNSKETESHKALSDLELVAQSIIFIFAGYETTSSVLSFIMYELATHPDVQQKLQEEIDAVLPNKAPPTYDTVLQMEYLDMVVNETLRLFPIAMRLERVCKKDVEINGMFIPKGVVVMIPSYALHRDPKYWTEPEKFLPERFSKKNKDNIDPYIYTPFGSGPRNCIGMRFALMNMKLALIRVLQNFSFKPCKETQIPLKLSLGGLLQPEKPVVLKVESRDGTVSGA
Sequence of Glucocorticoid receptor (Homo sapiens) (P04150 whole entry, looked up, the tested form may be a part): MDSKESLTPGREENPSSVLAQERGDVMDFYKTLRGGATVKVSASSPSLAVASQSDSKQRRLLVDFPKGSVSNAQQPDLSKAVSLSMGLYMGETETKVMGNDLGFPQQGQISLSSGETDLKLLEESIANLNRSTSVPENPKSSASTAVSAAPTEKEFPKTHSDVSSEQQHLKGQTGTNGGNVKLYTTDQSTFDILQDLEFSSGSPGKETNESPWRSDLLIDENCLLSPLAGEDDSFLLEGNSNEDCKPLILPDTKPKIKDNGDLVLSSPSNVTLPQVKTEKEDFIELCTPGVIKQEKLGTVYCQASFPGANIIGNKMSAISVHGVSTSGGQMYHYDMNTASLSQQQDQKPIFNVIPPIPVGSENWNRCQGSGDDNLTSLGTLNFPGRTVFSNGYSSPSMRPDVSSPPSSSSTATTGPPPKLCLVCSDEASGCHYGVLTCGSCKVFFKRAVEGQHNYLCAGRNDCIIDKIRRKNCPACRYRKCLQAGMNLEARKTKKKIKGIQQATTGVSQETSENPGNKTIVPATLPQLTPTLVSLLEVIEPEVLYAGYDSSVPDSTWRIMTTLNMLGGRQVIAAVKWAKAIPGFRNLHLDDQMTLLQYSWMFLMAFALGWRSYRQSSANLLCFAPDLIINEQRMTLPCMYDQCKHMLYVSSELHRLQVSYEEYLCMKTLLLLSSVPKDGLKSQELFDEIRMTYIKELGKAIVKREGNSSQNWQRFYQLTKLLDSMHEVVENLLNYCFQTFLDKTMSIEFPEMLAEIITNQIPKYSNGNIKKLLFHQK
Sequence of Lysosomal acid glucosylceramidase (Homo sapiens) (P04062 whole entry, looked up): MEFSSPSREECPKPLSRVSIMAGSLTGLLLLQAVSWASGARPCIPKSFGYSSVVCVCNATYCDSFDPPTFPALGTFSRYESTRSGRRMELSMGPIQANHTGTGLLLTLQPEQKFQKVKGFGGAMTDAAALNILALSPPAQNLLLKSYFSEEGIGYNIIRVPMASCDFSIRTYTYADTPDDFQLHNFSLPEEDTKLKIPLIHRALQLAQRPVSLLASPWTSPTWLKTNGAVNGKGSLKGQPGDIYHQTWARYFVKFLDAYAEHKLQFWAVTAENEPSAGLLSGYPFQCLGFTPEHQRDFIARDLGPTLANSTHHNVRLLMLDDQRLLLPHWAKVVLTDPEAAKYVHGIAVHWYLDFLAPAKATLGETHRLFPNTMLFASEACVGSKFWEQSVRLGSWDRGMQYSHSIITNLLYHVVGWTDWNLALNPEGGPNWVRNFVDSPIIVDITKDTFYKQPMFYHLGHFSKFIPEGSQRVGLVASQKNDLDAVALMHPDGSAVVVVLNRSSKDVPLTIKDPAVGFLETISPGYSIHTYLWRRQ
Sequence of Cytochrome P450 1A2 (Homo sapiens) (P05177 whole entry, looked up): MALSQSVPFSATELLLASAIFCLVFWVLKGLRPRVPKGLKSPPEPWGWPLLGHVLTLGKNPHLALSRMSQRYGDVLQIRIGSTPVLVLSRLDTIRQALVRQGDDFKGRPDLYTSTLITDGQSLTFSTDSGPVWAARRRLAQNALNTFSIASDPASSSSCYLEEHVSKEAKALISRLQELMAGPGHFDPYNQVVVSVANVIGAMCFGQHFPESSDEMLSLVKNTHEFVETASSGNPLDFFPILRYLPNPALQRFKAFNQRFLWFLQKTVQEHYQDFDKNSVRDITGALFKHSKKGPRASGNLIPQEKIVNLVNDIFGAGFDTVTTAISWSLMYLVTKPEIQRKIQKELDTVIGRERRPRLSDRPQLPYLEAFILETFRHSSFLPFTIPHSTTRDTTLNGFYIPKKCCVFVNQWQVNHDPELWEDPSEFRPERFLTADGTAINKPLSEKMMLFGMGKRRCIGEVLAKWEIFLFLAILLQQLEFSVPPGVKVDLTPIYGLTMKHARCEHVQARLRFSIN
Sequence of Ubiquitin carboxyl-terminal hydrolase 1 (Homo sapiens) (O94782 whole entry, looked up): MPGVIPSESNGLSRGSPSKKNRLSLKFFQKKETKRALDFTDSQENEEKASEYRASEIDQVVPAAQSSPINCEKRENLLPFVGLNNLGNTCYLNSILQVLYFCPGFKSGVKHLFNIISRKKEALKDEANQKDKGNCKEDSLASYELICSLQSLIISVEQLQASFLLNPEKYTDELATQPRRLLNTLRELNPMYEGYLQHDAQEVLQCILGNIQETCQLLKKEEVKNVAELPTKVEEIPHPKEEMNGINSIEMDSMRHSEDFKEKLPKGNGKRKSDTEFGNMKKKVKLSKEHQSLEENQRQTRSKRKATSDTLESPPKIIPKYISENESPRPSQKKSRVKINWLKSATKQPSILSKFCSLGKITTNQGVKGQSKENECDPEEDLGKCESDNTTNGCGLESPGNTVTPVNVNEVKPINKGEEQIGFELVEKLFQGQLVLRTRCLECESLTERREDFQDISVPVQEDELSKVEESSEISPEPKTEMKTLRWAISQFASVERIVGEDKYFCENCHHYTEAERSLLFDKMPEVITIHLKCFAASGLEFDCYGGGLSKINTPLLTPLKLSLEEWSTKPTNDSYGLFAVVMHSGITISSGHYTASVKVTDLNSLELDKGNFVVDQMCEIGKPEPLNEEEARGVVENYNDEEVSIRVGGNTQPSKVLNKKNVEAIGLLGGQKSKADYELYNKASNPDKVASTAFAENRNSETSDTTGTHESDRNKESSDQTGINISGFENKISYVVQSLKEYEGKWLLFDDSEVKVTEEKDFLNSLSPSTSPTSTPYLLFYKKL
Sequence of 3',5'-cyclic-AMP phosphodiesterase 4B (Homo sapiens) (Q07343 whole entry, looked up): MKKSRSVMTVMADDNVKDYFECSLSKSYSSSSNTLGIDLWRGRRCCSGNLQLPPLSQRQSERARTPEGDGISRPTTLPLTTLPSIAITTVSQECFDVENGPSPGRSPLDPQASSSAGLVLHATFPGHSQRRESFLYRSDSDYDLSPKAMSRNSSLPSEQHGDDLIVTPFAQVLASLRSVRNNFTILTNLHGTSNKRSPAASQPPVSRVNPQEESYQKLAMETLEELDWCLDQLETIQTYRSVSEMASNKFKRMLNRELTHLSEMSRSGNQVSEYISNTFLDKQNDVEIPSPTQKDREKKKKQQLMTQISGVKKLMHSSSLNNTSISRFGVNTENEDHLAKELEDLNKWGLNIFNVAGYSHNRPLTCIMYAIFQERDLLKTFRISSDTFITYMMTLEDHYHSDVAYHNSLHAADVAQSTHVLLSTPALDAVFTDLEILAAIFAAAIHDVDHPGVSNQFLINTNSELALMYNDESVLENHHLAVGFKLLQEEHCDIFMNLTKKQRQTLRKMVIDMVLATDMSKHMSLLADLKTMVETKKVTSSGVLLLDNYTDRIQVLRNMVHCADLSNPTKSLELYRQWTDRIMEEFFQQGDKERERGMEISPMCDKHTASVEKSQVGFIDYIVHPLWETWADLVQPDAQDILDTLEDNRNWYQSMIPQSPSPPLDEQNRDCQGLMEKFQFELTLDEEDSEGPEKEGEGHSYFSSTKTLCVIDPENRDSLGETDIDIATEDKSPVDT
Sequence of Cytochrome P450 2C19 (Homo sapiens) (P33261 whole entry, looked up): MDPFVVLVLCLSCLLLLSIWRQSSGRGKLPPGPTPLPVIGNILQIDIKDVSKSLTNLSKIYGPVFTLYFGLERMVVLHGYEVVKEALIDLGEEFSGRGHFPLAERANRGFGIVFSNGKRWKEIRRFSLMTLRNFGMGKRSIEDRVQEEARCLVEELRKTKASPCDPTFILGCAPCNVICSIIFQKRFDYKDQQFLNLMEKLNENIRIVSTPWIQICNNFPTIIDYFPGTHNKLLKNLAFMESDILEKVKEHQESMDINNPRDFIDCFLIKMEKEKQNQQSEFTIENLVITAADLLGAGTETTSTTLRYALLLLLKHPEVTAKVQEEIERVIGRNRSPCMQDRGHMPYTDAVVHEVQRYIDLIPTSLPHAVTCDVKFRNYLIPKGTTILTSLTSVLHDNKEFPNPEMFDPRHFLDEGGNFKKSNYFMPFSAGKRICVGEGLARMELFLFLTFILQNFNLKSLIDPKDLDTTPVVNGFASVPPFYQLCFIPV

SMILES | Potency [1] [µM] | activity change, negative = inhibition [2] [%] | Potency [3] | Potency [4] [µM] | Potency [5] [µM] | Potency [6] | Potency [7] | Potency [8] | Potency [9] | Potency [10] | Potency [11] | Potency [12] | outcome [13] | activity change, negative = inhibition [14] [%] | activity, negative = inhibition [15] [%] | Potency [16] | Potency [17] | Potency [18]
COc1ccc(CNc2nc(-c3c(C)noc3C)nc3ccccc23)c(OC)c1 | > 2.29 | 5.92 | 0.794 µM (active) | > 46 | > 46 | inactive | 2.51 µM (active) | inactive | 3.16 µM (active) | inactive | inactive | inactive | inactive |  |  |  |  | 
COc1cccc(Cn2c(=O)c(-c3ccccc3)nc3cncnc32)c1 | > 11.4 | -16.5 |  | > 9.22 | > 46 | inactive |  |  |  | inactive | inactive | inactive | inactive | -5.39 | -11.9 | inactive | inactive | 
c1cncc(-c2nc(NCc3cccs3)c3ccccc3n2)c1 | > 11.4 | -18.5 | 0.316 µM (active) | > 46 | > 46 | inactive | 2 µM (active) | inactive |  | 1.58 µM (active) | 1.26 µM (active) | 2 µM (active) | inactive |  |  |  | inactive | 6.31 µM (active)
Cn1c(=O)c(-c2ccc(F)cc2)nc2cnc(Nc3ccccc3)nc21 | > 11.4 | 4.86 |  | > 9.22 | > 46 | inactive |  |  |  | inactive | inactive | inactive | inactive | -9.42 | -5.13 |  | inactive | 
COc1ncc2nc(-c3cn(C)c4ccccc34)c(=O)n(C[C@H]3CCCO3)c2n1 | > 11.4 | -6.51 |  | > 9.22 | > 46 | inactive |  |  |  | inactive | inactive | inactive | inactive | 3.98 | -5.17 |  | inactive | 
CN(C)c1ncc2nc(-c3ccc(Cl)cc3)c(=O)n(C)c2n1 | > 11.4 | 24.8 | 1.58 µM (active) | > 9.22 | > 46 | inactive |  |  |  | inactive | inactive | inactive | inactive |  |  | inactive | inactive | 
COc1ncc2nc(-c3cccs3)c(=O)n(Cc3cccs3)c2n1 | > 11.4 | 5.34 |  | > 9.22 | > 46 | inactive |  |  |  | inactive | inactive | inactive | inactive | 5.36 | -1.88 |  | inactive | 
